According to PubChem BioAssay (NCATS):
Records with an inconclusive call do not appear. Activity calls are given as the source filed them. The call rests on the fitted dose curve; in most records, active means well fitted curve in the direction sought with a large enough effect; inconclusive means small, poorly fitted or top-dose-only effect, or another doubt; inactive means no such curve, though single readings can be large; an effect the other way counts as inactive or inconclusive.

Tests used:
[1] = Quantitative High-Throughput drug screen in 47 multiple myeloma cell lines against the NCATS MIPE library collection: PE2_PLB cell viability assay (AID 1919869); further: nearly all actives have a fitted effect of over 35% in size; further: potency means the concentration at half of the fitted maximal effect
Procedure, shortened: (§1)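 500 cells/well per myeloma line exposed to pinned MIPE 4.0 compounds for 48 h at 37 °C, 5% CO2. Viability read as ATP by CellTiter-Glo luminescence, normalised to DMSO-only (100%) and media-only (0%) wells.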

[2] = Quantitative High-Throughput drug screen in 47 multiple myeloma cell lines against the NCATS MIPE library collection: RPMI8226_ATCC cell viability assay (AID 1919871); further: nearly all actives have a fitted effect of over 30% in size; further: potency means the concentration at half of the fitted maximal effect
Procedure, shortened: as §1

[3] = Quantitative High-Throughput drug screen in 47 multiple myeloma cell lines against the NCATS MIPE library collection: OPM2_DSMZ cell viability assay (AID 1919872); further: nearly all actives have a fitted effect of over 30% in size
Procedure, shortened: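 Inhibition of cell viability is measured here. Each line was plated at 500 cells per well, treated with MIPE 4.0 drugs, kept 48 hours at 37C, then assayed for ATP content by CellTiter-Glo luminescence.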

[4] = Quantitative High-Throughput drug screen in 47 multiple myeloma cell lines against the NCATS MIPE library collection: KMS11_JCRBsus cell viability assay (AID 1919873); further: nearly all actives have a fitted effect of over 50% in size; further: potency means the concentration at half of the fitted maximal effect
Procedure, shortened: as §1

[5] = Quantitative High-Throughput drug screen in 47 multiple myeloma cell lines against the NCATS MIPE library collection: PCM6_Riken cell viability assay (AID 1919870); further: nearly all actives have a fitted effect of over 30% in size; further: potency means the concentration at half of the fitted maximal effect
Procedure, shortened: as §1

[6] = Quantitative High-Throughput drug screen in 47 multiple myeloma cell lines against the NCATS MIPE library collection: KMS28BM_JCRB cell viability assay (AID 1919874); further: nearly all actives have a fitted effect of over 35% in size; further: potency means the concentration at half of the fitted maximal effect
Excerpt: PI: Beverly A. Mock Ph.D.
Laboratory of Cancer Biology and Genetics,
Center for Cancer Research, National Cancer Institute,
National Institute of Health, Bethesda, Maryland
Drug resistance and disease progression are common in multiple myeloma (MM) patients, underscoring the need for new therapeutic combinations. […] We hypothesized that effective combinations would reduce MYC expression and enhance p16 activity. […] These preclinical data identify potentially useful drug combinations for evaluation in drug-resistant MM and reveal potential mechanisms of combined drug sensitivity.
Described herein is the primary MIPE qHTS used to cherrypick compounds. Validated compounds were then further tested for potential synergistic activiy.
[1] Peat TJ, Gaikwad SM, Dubois W, Gyabaah-Kessie N, Zhang S, Gorjifard S, Phyo Z, Andres M, Hughitt VK, Simpson RM, Miller MA, Girvin AT, Taylor A, Williams D, D'Antonio N, Zhang Y, Rajagopalan A, Flietner E, Wilson K, Zhang X, Shinn P, Klumpp-Thomas C, McKnight C, Itkin Z, Chen L, Kazandijian D, Zhang J, Michalowski AM, Simmons JK, Keats J, Thomas CJ, Mock BA. Drug combinations identified by high-throughput screening promote cell cycle transition and upregulate Smad pathways in myeloma. Cancer Lett. 2023 Aug 1;568:216284. doi: 10.1016/j.canlet.2023.216284. Epub 2023 Jun 24. PMID: 37356470; PMCID: PMC10408729.
SEQUENCE No. (e.g., 1, 2, 3, etc.); […] (e.g., Cells, Incubation, Reagent, etc.); VALUE and DESCRIPTION.
1; Cells; 5 uL; white, solid bottom 1536-well Greiner assay plate.
2; Compounds; 23 nL; Kalypsis pin tool (Wako USA) equipped with a 1536-well pin head to transfer to the assay plates.
3; Incubation; 48 hours; 37C incubation.
4; Reagent;5uL; CellTiter Glo (Promega).
5; Detector; 425V; Luminescence; Viewlux PerkinElmer. […]
1. […] Briefly, the corresponding myeloma cell lines were screened in 1,536-well plates with 500 cells, 5-uL per well for inhibition of cell viability (assessed by measuring ATP levels with CellTiterGlo). […]
5. Signal was measured as median relative luminescence units on a ViewLux (PerkinElmer) multiplate reader. […]

[7] = Quantitative High-Throughput drug screen in 47 multiple myeloma cell lines against the NCATS MIPE library collection: UTMC2_PLB cell viability assay (AID 1919868); conditions: CellTiter-Glo ATP luminescence, 48 h; further: potency means the concentration at half of the fitted maximal effect; nearly all actives have a fitted effect of over 55% in size
Procedure, shortened: as §1

[8] = molecular target: Cytochrome P450 3A4 (Homo sapiens) (UniProt P08684); assay: qHTS for inhibitors of CYP3A4 against the NCATS DSHEA and TCM libraries (AID 1919971);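 further: inhibition lowers luminescence from luciferin made by CYP3A4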
Procedure, shortened: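 Read-out is luminescence after P450-Glo detection (30 min, RT). Before that: 15 min compound–enzyme preincubation, then 30-45 min reaction with 1x NADPH regeneration solution, substrate concentration isoform-specific.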

[9] = molecular target: Cytochrome P450 2D6 (Homo sapiens) (UniProt P10635); assay: qHTS for inhibitors of CYP2D6 against the NCATS DSHEA and TCM libraries (AID 1919972)
Procedure, shortened: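 Luminescent P450-Glo read-out of CYP2D6 turnover of a luciferin substrate after NADPH-driven reaction of 30-45 min at room temperature. Compounds were first preincubated 15 min with enzyme at titrated concentrations; quinidine was the intraplate control.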

[10] = KB-3-1 P-gp reporter qHTS against the NCATS DSHEA and TCM libraries (AID 1919975)
Procedure, shortened: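 72 h exposure of KB-3-1 cells (DMEM, 10% FBS) to DSHEA/TCM samples, concentration-response; cell viability measured as CellTiter-Glo luminescence after 30 min at room temperature.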

Measured: Potency

Chain of Cytochrome P450 3A4 (Homo sapiens) (P08684 whole entry, looked up, canonical isoform): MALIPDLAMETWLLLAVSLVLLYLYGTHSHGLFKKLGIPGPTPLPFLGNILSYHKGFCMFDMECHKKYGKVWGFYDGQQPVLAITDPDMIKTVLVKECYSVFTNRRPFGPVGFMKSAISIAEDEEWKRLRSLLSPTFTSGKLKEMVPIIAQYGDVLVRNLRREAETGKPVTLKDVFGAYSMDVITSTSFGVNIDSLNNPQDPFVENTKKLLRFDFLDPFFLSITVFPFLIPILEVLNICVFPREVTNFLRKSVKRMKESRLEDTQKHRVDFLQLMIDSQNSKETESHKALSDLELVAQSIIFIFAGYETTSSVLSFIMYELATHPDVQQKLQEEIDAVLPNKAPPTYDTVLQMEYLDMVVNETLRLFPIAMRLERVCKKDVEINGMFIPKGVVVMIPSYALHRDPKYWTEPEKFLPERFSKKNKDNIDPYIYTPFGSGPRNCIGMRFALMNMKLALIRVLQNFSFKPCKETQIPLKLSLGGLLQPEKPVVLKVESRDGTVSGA
Chain of Cytochrome P450 2D6 (Homo sapiens) (P10635 whole entry, looked up): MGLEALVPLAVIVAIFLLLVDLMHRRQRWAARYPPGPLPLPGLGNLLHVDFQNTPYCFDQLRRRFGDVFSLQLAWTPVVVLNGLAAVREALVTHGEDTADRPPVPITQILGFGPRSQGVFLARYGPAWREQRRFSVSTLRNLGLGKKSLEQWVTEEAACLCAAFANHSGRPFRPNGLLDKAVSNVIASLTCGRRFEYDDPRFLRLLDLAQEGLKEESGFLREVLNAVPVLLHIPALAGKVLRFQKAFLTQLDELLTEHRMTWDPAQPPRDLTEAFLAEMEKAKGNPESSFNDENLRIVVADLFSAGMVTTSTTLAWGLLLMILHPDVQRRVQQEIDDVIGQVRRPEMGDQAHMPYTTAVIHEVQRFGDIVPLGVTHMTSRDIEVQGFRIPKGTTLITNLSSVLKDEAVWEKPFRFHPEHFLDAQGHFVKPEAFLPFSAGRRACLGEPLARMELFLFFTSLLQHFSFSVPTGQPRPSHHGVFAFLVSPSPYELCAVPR

O=C(O)c1nn(Cc2ccc(Cl)cc2Cl)c2ccccc12
inactive: [1] | [2] | [3] | [4]

COC(=O)C1=CCCN(C)C1
inactive: [1] | [5] | [3] | [4] | [6]

C[C@@H]1C[C@@H]([C@H](O)CC2CC(=O)NC(=O)C2)C(=O)[C@@H](C)C1
active: [7] 833 nM | [1] 1480 nM | [5] 935 nM | [2] 833 nM | [4] 187 nM | [6] 833 nM

COc1ccc(C(=O)N2CCCC2=O)cc1
active: [2] 2350 nM | [4] 20900 nM | [6] 8330 nM
inactive: [1]

C[C@]12CC[C@H](O)CC1=CC[C@@H]1[C@@H]2CC[C@]2(C)C(=O)CC[C@@H]12
inactive: [8] | [9] | [10]
